Test results as given in the supplement of paper PMC12494721.
Counter-ions that a name gives are not always drawn.

How the values were obtained:
Details in all cases: incubation time: 27 h, anaerobic, 37 °C;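 for the amine columns active = adjusted P below 0.05 in both replicates with a change the same way and a mean fold change under 0.8 or over 1.25; inactive = the rest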
[1] = test system: Clostridium sporogenes DSM 1664; assay: growth (OD595) fold change vs plate DMSO controls (fold change (ratio)); higher = more growth
Outline: (§1)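 Growth is the fold change relative to the median of plate DMSO controls. Readings came from anaerobic mGAM cultures in 96-well plates grown for 27 h at 37 °C and read at 595 nm. They were blank-subtracted, corrected for compound background with 20 µM compound solutions in water, and converted to OD with a calibration factor of 5. Values are means of 2 biological replicates, and fold changes above 1.5 were set to NA.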

Escherichia coli IAI1 [2] = assay: as above
Outline: as §1

[3] = test system: Klebsiella aerogenes DSM 30053; assay: as above
Outline: as §1

[4] = test system: Ruminococcus gnavus DSM 108212; assay: as above
Outline: as §1

[5] = test system: Klebsiella aerogenes DSM 30053; assay: fold change of Histamine concentration vs plate DMSO controls (fold change (ratio)); higher = more amine produced, active = hit call of the paper (significant change in both replicates, either direction)
Outline: (§2)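 Anaerobic mGAM cultures of four gut bacterial strains were grown at 37 °C for 27 h in 80 µL wells, starting at OD 0.1 before 1:1 dilution. Compounds were at 20 µM final (sweeteners 50 µM). Whole cultures were extracted with cold acetonitrile/methanol containing 0.1% formic acid and centrifuged. Amines were quantified by LC–triple-quadrupole MS (dynamic MRM) against external calibration curves and drift-corrected within batch. Each value is the fold change versus plate DMSO controls, averaged over 2 biological replicates.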

[6] = test system: Clostridium sporogenes DSM 1664; assay: fold change of Tryptamine concentration vs plate DMSO controls (fold change (ratio)); higher = more amine produced, active = hit call of the paper (significant change in both replicates, either direction)
Outline: as §2

[7] = test system: Ruminococcus gnavus DSM 108212; assay: as above
Outline: as §2

Escherichia coli IAI1 [8] = assay: fold change of Putrescine concentration vs plate DMSO controls (fold change (ratio)); higher = more amine produced, active = hit call of the paper (significant change in both replicates, either direction)
Outline: as §2

[9] = test system: Klebsiella aerogenes DSM 30053; assay: as above
Outline: as §2

Escherichia coli IAI1 [10] = assay: fold change of Cadaverine concentration vs plate DMSO controls (fold change (ratio)); higher = more amine produced, active = hit call of the paper (significant change in both replicates, either direction)
Outline: as §2

[11] = test system: Klebsiella aerogenes DSM 30053; assay: as above
Outline: as §2

[12] = test system: Ruminococcus gnavus DSM 108212; assay: fold change of 2-Phenylethylamine concentration vs plate DMSO controls (fold change (ratio)); higher = more amine produced, active = hit call of the paper (significant change in both replicates, either direction)
Outline: as §2

| Compound | growth [1] | growth (Escherichia coli IAI1 [2]) | growth [3] | growth [4] | fold change of Histamine concentration [5] | fold change of Tryptamine concentration [6] | fold change of Tryptamine concentration [7] | fold change of Putrescine concentration (Escherichia coli IAI1 [8]) | fold change of Putrescine concentration [9] | fold change of Cadaverine concentration (Escherichia coli IAI1 [10]) | fold change of Cadaverine concentration [11] | fold change of 2-Phenylethylamine concentration [12] |
| --- | --- | --- | --- | --- | --- | --- | --- | --- | --- | --- | --- | --- |
| Nc1c(CC(=O)O)cccc1C(=O)c1ccc(Br)cc1 [Bromfenac] (20 µM) | 1.21 | 1.15 | 1.04 | 1.13 | 0.965 (inactive) | 1.01 (inactive) | 1.08 (inactive) | 1.02 (inactive) | 1 (inactive) | 0.911 (inactive) | 1.01 (inactive) | 1.15 (inactive) |
| O=C(O)c1cccnc1Nc1cccc(C(F)(F)F)c1 [Niflumic acid] (20 µM) | 0.913 | 1.08 | 0.996 | 1.32 | 1.05 (inactive) | 1.04 (inactive) | 1.02 (inactive) | 1.08 (inactive) | 1.01 (inactive) | 0.996 (inactive) | 0.993 (inactive) | 0.988 (inactive) |
| CN(N=O)C(=O)N[C@H]1C(O)O[C@H](CO)[C@@H](O)[C@@H]1O (mixture of isomers) [Streptozotocin] (20 µM) | 1.04 | 1.19 | 1 | 0.279 | 0.835 (inactive) | 0.798 (inactive) | 0.312 (active) | 1.04 (inactive) | 0.962 (inactive) | 1.31 (active) | 0.993 (inactive) | 0.376 (inactive) |
| CCOc1ccc2c(c1)C(C)=CC(C)(C)N2 [Ethoxyquin] (20 µM) | 0.801 | 1 | 1.01 | 1.22 | 1.07 (inactive) | 1.06 (inactive) | 0.854 (inactive) | 1 (inactive) | 1.01 (inactive) | 0.994 (inactive) | 0.986 (inactive) | 0.807 (inactive) |
| CCOC(=O)Nc1ccc2c(c1)N(C(=O)CCN1CCOCC1)c1ccccc1S2 [Moricizine hydrochloride] (20 µM) | 1.09 | 1.08 | 0.995 | 1.06 | 1 (inactive) | 0.989 (inactive) | 0.978 (inactive) | 1.03 (inactive) | 1.01 (inactive) | 1.01 (inactive) | 1 (inactive) | 1 (inactive) |
| CCN(CC)CCOC(=O)c1ccc(N)cc1 [Procaine hydrochloride] (20 µM) | 0.834 | 1.24 | 1.08 | 1.23 | 0.974 (inactive) | 1.04 (inactive) | 1.04 (inactive) | 1.16 (inactive) | 1.03 (inactive) | 0.979 (inactive) | 1.01 (inactive) | 0.992 (inactive) |
